# Experimental data reported in PubChem BioAssay (Tox21).
# Values without a mark were called inactive. Results filed as inconclusive are left out. Where a call stands in place of a potency, no number is given. Calls of active or inactive are those of the source. Unless noted, calls follow the shape of the dose curve; as a rule, active = well fitted curve in the direction sought with a large enough effect in the repeat runs; inconclusive = weak or mixed curves; inactive = no such curve, though single readings can be large; an effect the other way counts as inactive or inconclusive.
# Experiments:
# [1] = qHTS assay to identify small molecule antagonists of the estrogen related receptor (ERR) signaling pathway from Tox21 library - cell viability counter screen (AID 1224834); also: nearly all actives have a fitted effect of over 30% in size; also: potency is read from the fitted curve at half-maximal effect
# How it was run: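 ERR reporter cells, 2,000 per well, rested 6 h, then exposed to compound in DMSO for 17.5 hours at 37 C. Viability read as fluorescence after 30 min with CellTiter-Fluor.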
# [2] = target: Luciferin 4-monooxygenase (Photinus pyralis) (UniProt P08659); experiment: qHTS assay to identify small molecule inhibitors of firefly luciferase (AID 1224835); also: nearly all actives have a fitted effect of over 25% in size
# How it was run: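 Inhibition of purified Photinus luciferase is measured by luminescence. Substrate levels (D-luciferin, ATP) sit at their KM values. Each compound is tested in a concentration series.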
# [3] = qHTS assay to identify small molecule agonists of the constitutive androstane receptor (CAR) signaling pathway - cell viability counter screen (AID 1224836); also: nearly all actives have a fitted effect of over 45% in size; also: potency is read from the fitted curve at half-maximal effect
# How it was run: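 Viability read-out: CellTiter-Fluor fluorescence after 23 h compound exposure at 37 C/5% CO2 in double-stable HepG2-CYP2B6-hCAR cells, with PK11195 present at 0.75 uM final; compounds tested in 15-point titration.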
# [4] = qHTS assay to identify small molecule antagonists of the constitutive androstane receptor (CAR) signaling pathway - cell viability counter screen (AID 1224837); also: nearly all actives have a fitted effect of over 45% in size; also: potency is read from the fitted curve at half-maximal effect
# How it was run: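 HepG2 cells stably carrying hCAR and CYP2B6-2.2kb reporter, stimulated with 50 nM CITCO and compounds at 15 concentrations for 23 h at 37 C. Viability measured by CellTiter-Fluor fluorescence.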
# [5] = target: Nuclear receptor subfamily 1 group I member 3 (Homo sapiens) (UniProt Q14994); experiment: qHTS assay to identify small molecule antagonists of the constitutive androstane receptor (CAR) signaling pathway (AID 1224838); also: nearly all actives have a fitted effect of over 40% in size; also: potency is read from the fitted curve at half-maximal effect
# How it was run: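 HepG2 cells stably carrying hCAR and a CYP2B6-2.2kb luciferase reporter, seeded 4 hrs before compound (15 concentrations). Stimulated with 50 nM CITCO for 24 hr at 37 C. ONE-Glo luminescence read after 30 min at room temperature.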
# [6] = qHTS assay to identify small molecule antagonists of the estrogen related receptor signaling pathway with the pleiotropic PPARgamma coactivator (PGC) from Tox21 10K library - cell viability counter screen (AID 1224840; active = well fitted cell-killing curve with a large enough effect in the repeat runs, not every such curve was filed as active; also: nearly all actives have a fitted effect of over 40% in size; also: potency is read from the fitted curve at half-maximal effect)
# How it was run: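 PGC/ERR cells (2,000/well) plated 6 h, then compound-treated for 17.5 h at 37 C. Viability measured by CellTiter-Fluor fluorescence after 30 min at 37 C, multiplexed with the pathway assay.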
# [7] = target: Thyrotropin receptor (Homo sapiens) (UniProt P16473); experiment: qHTS assay to identify small molecule agonists of the thyroid stimulating hormone receptor (TSHR) signaling pathway (AID 1224843; calls by dose curve; also: nearly all actives have a fitted effect of over 45% in size)
# How it was run: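 Screening of the Tox21 10K collection used HEK293 cells engineered with TSHR at 800 cells per well. After a 30-min room-temperature compound exposure, HTRF cAMP reagents were added and fluorescence recorded 1 h later.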
# [8] = qHTS assay to identify small molecule agonists of the hypoxia (HIF-1) signaling pathway - cell viability counter screen (AID 1224844; calls by dose curve; also: nearly all actives have a fitted effect of over 50% in size; also: potency is read from the fitted curve at half-maximal effect)
# How it was run: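 HRE-bla ME-180 cells, 2,000/well in 0.5% dialyzed FBS medium, treated 17 h at 37C with compounds. Viability read in the same wells as the bla reporter, by CellTiter-Glo luminescence after 30 min at room temperature.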
# [9] = qHTS assay to identify small molecule agonists of H2AX (AID 1224845; active = well fitted activation curve with a large enough effect in the signal ratio in the repeat runs, not every such curve was filed as active; the % refers to the signal ratio; also: potency is read from the fitted curve at half-maximal effect)
# How it was run: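 Phospho-H2AX Ser139 measured by HTRF (ex 320 nm; em 665 and 620 nm) after 24 hr antibody incubation. Compounds, 15 concentrations, 0.76% DMSO, were applied to CHO-K1 cells for 3hr at 37C before lysis.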
# [10] = qHTS assay to identify small molecule agonists of H2AX - cell viability counter screen (AID 1224847; calls by dose curve; also: nearly all actives have a fitted effect of over 30% in size; also: potency is read from the fitted curve at half-maximal effect)
# How it was run: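 CHO-K1 wt, 1000 cells/well, o/n 37C; cpds 15 conc, 3 h 37C, 0.76% DMSO; CellTiter-Glo, 30 min RT, luminescence.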
# [11] = qHTS RealTime-Glo MT Cell Viability Assay in HepG2 cells - 24 hour (AID 1224867); also: nearly all actives have a fitted effect of over 50% in size; also: potency is read from the fitted curve at half-maximal effect
# How it was run: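 Compound treatment began 5 h after plating HepG2 cells (600/well) with NanoLuc luciferase and prosubstrate. Plates stayed at 37 C for 40 h; luminescence was captured at six time points, 0 h through 40 h.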
# [12] = qHTS RealTime-Glo MT Cell Viability Assay in HEK293 cells - 32 hour (AID 1224868); also: nearly all actives have a fitted effect of over 50% in size; also: potency is read from the fitted curve at half-maximal effect
# How it was run: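 Quantitative high-throughput screen of the Tox21 10K library in HEK293: cells and RealTime-Glo reagents plated together, compound added at 5 h, luminescence monitored through 40 h at 37 C.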
# [13] = A CellTox Green Cytotoxicity Assay to monitor cytotoxicity in HEK293 cells - 0 hour (AID 1224869); also: nearly all actives have a fitted effect of over 50% in size
# How it was run: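 HEK293 cells, 600/well, were preincubated 5 hours and then exposed to compounds at 37 C for up to 40 hours. A cell-impermeant cyanine dye staining dead-cell DNA was read by fluorescence at 0, 8, 16, 24, 32 and 40 h time points.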
# [14] = qHTS RealTime-Glo MT Cell Viability Assay in HepG2 cells - 40 hour (AID 1224870); also: nearly all actives have a fitted effect of over 50% in size; also: potency is read from the fitted curve at half-maximal effect
# How it was run: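 Real-time viability: cells seeded at 600 per well together with NanoLuc and cell-permeant prosubstrate, compounds added after 5 h incubation. Luminescence tracked at 0, 8, 16, 24, 32 and 40 h of exposure.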
# [15] = qHTS assay to identify small molecule agonists of the hypoxia (HIF-1) signaling pathway (AID 1224846; active = well fitted activation curve with a large enough effect in the signal ratio in the repeat runs, not every such curve was filed as active; the % refers to the signal ratio)
# How it was run: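 HRE-bla ME-180 beta-lactamase reporter cells in medium with 0.5% dialyzed FBS, pre-incubated 5 h then exposed to compounds 17 h at 37C, 5% CO2; reporter induction read with CCF4-AM FRET substrate.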
# [16] = target: Nuclear receptor subfamily 1 group I member 3 (Homo sapiens) (UniProt Q14994); experiment: qHTS assay to identify small molecule agonists of the constitutive androstane receptor (CAR) signaling pathway (AID 1224839); also: nearly all actives have a fitted effect of over 15% in size
# How it was run: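 Luminescence read-out (ONE-Glo, 30 min, room temperature) from double-stable HepG2-CYP2B6-hCAR cells exposed 24 h to 15-point compound series in presence of 0.75 uM PK11195 final.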
# [17] = qHTS assay to identify small molecule agonists of the estrogen related receptor signaling pathway with the pleiotropic PPARgamma coactivator (PGC) from Tox21 10K library (AID 1224842); also: nearly all actives have a fitted effect of over 15% in size
# How it was run: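 Luminescence from One-Glo (30 min, room temperature) measured after PGC/ERR cells had 18 h at 37 C with pinned compound (23 nL in DMSO). Cells had been seeded at 2,000 per well and pre-incubated 6 h.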
# [18] = qHTS assay to identify small molecule antagonists of the estrogen related receptor (ERR) signaling pathway from Tox21 library (AID 1224848); also: nearly all actives have a fitted effect of over 50% in size; also: potency is read from the fitted curve at half-maximal effect
# How it was run: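 Antagonist-mode screen of the Tox21 10K library in an NTP-provided ERR reporter cell line; 18 h compound exposure at 37 C, luminescence measured with ONE-Glo.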
# [19] = qHTS assay to identify small molecule antagonists of the estrogen related receptor signaling pathway with the pleiotropic PPARgamma coactivator (PGC) from Tox21 10K library (AID 1224841; call rule not given here; also: potency is read from the fitted curve at half-maximal effect)
# How it was run: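 PGC/ERR cell line, 2,000 cells/well, pre-incubated 6 hours at 37 C, then exposed to compounds for 18 hours at 37 C; luciferase read with One-Glo luminescence after 30 min at room temperature.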
# [20] = qHTS assay to identify small molecule agonists of the estrogen related receptor (ERR) signaling pathway from Tox21 library (AID 1224849; calls by dose curve; also: nearly all actives have a fitted effect of over 15% in size); settings: ERR reporter cell line, ONE-Glo luciferase, 18 h; at 92.4 µM (top of the series) unless noted
# How it was run: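 ERR reporter cells (NTP line) pre-incubated 6 hours at 37 C, then exposed to compounds for 18 hours at 37 C. ONE-Glo luciferase luminescence was read after 30 minutes at room temperature.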
# Sequence of Nuclear receptor subfamily 1 group I member 3 (Homo sapiens) (Q14994 whole entry, looked up): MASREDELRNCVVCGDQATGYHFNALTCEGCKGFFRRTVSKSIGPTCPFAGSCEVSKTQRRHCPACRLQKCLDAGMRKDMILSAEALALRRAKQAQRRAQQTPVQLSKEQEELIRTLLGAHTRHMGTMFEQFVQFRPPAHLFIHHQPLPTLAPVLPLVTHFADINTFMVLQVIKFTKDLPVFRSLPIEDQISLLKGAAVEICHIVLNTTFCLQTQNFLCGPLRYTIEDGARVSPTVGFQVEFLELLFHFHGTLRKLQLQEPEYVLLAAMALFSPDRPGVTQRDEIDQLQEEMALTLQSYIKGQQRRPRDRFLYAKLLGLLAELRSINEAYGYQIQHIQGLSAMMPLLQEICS
# Sequence of Thyrotropin receptor (Homo sapiens) (P16473 whole entry, looked up): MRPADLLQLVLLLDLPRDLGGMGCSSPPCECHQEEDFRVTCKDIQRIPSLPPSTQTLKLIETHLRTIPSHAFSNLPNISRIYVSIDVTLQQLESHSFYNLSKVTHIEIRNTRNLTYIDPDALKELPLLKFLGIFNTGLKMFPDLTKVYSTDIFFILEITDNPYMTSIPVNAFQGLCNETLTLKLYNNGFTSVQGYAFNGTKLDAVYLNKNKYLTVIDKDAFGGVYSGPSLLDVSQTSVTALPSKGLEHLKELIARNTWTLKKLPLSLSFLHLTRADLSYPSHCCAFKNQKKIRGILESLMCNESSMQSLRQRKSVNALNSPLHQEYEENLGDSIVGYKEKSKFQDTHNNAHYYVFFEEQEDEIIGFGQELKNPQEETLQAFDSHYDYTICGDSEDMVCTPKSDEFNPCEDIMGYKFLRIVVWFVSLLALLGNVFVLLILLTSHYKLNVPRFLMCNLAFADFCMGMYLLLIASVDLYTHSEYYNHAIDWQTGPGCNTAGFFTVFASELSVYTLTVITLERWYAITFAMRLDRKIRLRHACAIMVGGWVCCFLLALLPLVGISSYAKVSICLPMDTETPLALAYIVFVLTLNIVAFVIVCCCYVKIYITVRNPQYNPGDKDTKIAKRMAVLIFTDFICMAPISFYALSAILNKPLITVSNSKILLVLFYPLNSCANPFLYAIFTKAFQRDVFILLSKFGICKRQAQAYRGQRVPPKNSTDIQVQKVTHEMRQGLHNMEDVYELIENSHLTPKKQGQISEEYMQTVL
# Sequence of Luciferin 4-monooxygenase (Photinus pyralis) (P08659 whole entry, looked up): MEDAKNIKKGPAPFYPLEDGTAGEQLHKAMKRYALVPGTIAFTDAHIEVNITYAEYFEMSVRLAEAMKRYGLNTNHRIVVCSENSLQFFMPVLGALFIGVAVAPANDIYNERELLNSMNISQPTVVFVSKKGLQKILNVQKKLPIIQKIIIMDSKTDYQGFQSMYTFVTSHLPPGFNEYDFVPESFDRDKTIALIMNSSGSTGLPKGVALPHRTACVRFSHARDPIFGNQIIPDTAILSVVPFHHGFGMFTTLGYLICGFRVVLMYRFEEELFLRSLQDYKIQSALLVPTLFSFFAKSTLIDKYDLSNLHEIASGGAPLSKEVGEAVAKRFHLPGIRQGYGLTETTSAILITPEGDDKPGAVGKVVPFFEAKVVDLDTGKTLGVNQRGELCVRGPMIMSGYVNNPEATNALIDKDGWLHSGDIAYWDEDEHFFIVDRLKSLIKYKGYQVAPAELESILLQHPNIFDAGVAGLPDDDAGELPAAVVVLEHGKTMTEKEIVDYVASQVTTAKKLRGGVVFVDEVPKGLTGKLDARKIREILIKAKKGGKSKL
SMILES,Potency [1],Potency [2],Potency [3],Potency [4],Potency [5],Potency [6],Potency [7],Potency [8],Potency [9],Potency [10],Potency [11],Potency [12],Potency [13],Potency [14],Potency [15],Potency [16],Potency [17],Potency [18],Potency [19],"activity change, positive = activation [20]"
CCN(C(=O)c1cc(C)cc(OC[C@H](C)Nc2ccncc2)c1)C(C)C,inactive,inactive,inactive,inactive,inactive,inactive,inactive,inactive,inactive,inactive,inactive,inactive,inactive,inactive,–,–,–,–,–,–
Cc1cccc(S(=O)(=O)O)c1C,inactive,inactive,inactive,inactive,inactive,inactive,inactive,inactive,inactive,–,–,inactive,inactive,inactive,inactive,–,–,–,–,–
CCCCCCCCCCCCCC[P+](CCCC)(CCCC)CCCC (tested in a mixture with another compound),24.5 µM (active),inactive,19.4 µM (active),19.4 µM (active),17.3 µM (active),–,inactive,15.6 µM (active),–,3.6 µM (active),19.6 µM (active),0.553 µM (active),inactive,19.6 µM (active),–,inactive,–,–,–,–
Nc1ccc(N)c2ccccc12,30.6 µM (active),inactive,30.6 µM (active),30.6 µM (active),–,54.4 µM (active),inactive,24.5 µM (active),–,101 µM (active),–,–,inactive,–,–,inactive,inactive,27.3 µM (active),–,–
CCc1cc(SCc2sc(-c3ccc(C(F)(F)F)cc3)nc2CN2CCN(c3ccc(OC)cc3)CC2)ccc1OCC(=O)O,34.4 µM (active),inactive,inactive,inactive,inactive,–,–,3.89 µM (active),50.5 µM (active),89.8 µM (active),–,19.5 µM (active),inactive,inactive,–,inactive,inactive,17.2 µM (active),19.3 µM (active),-62.5%
COCCCC/C(=N\OCCN)c1ccc(C(F)(F)F)cc1,inactive,inactive,inactive,inactive,inactive,–,inactive,–,inactive,inactive,inactive,–,–,inactive,inactive,inactive,inactive,inactive,2.98 µM (active),-2.43% [at 42.5 µM]
CCCCC(CC)CN=C(N)NC(N)=NCCCCCCN=C(N)NC(N)=NCC(CC)CCCC (stereo unspecified),11.9 µM (active),inactive,26.6 µM (active),23.7 µM (active),–,16.8 µM (active),–,23.9 µM (active),inactive,43.8 µM (active),8.49 µM (active),5.35 µM (active),inactive,8.49 µM (active),–,–,inactive,6.68 µM (active),23.7 µM (active),-65.1% [at 42.5 µM]
O=C(Nc1ccc(Oc2ccc(Cl)cc2)c(Cl)c1)c1cc(I)cc(I)c1O,inactive,inactive,inactive,inactive,inactive,–,inactive,–,inactive,–,inactive,inactive,inactive,inactive,–,inactive,inactive,–,–,-35.9% [at 42.5 µM]
CC[C@H]1O[C@]2(CC[C@@H]1C)C[C@@H]1C[C@@H](C/C=C(\C)C[C@@H](C)/C=C/C=C3\CO[C@@H]4[C@H](O)C(C)=C[C@@H](C(=O)O1)[C@]34O)O2,60.6 µM (active),inactive,68 µM (active),60.6 µM (active),–,60.6 µM (active),inactive,21.7 µM (active),44.6 µM (active),50 µM (active),–,24.3 µM (active),inactive,43.3 µM (active),–,inactive,inactive,30.4 µM (active),19.2 µM (active),-67.4%
CC1=C(C(=O)OC(C)C)C(c2cccc([N+](=O)[O-])c2)C(C(=O)OC2CN(C(c3ccccc3)c3ccccc3)C2)=C(N)N1 (stereo unspecified),29.8 µM (active),inactive,29.8 µM (active),29.8 µM (active),–,–,–,6.74 µM (active),–,55.2 µM (active),21.3 µM (active),–,inactive,23.9 µM (active),–,inactive,inactive,26.6 µM (active),26.6 µM (active),-68.1% [at 42.5 µM]
CCCN(CCC)C(=O)C(CCC(=O)OCCCN1CCN(CCOC(=O)Cc2c(C)n(C(=O)c3ccc(Cl)cc3)c3ccc(OC)cc23)CC1)NC(=O)c1ccccc1 (stereo unspecified),23.7 µM (active),inactive,23.7 µM (active),26.6 µM (active),inactive,–,inactive,19 µM (active),inactive,inactive,–,–,inactive,inactive,–,inactive,inactive,29.8 µM (active),29.8 µM (active),-47.5% [at 42.5 µM]
COc1cc(/C=C/C(=O)O[C@H]2CC[C@]34C[C@]35CC[C@]3(C)[C@@H]([C@H](C)CCC=C(C)C)CC[C@@]3(C)[C@@H]5CC[C@H]4C2(C)C)ccc1O,inactive,inactive,inactive,inactive,inactive,–,–,inactive,inactive,–,inactive,inactive,inactive,inactive,inactive,inactive,inactive,inactive,inactive,-5.43% [at 42.5 µM]
CCCCCCCC/C=C\CCCCCCCCOCCO,35.5 µM (active),inactive,25.1 µM (active),31.6 µM (active),–,63.1 µM (active),–,28.4 µM (active),–,65.6 µM (active),–,3.19 µM (active),inactive,inactive,–,inactive,–,–,–,–
Cc1ccc2oc(CN(Cc3ccccc3)C(=O)Nc3c(F)cc(F)cc3F)c(-c3ccc(Cl)cc3)c2c1,inactive,inactive,inactive,inactive,–,inactive,inactive,inactive,inactive,–,–,inactive,–,–,–,–,inactive,23.6 µM (active),–,-42.4%
